# Compounds with a hit are over-represented: about 12% of the library has one in this group of screens.
# WT yeast gro inh: growth inhibition of WT strain, primary screen, mitochondrial fusion inhibitor project, WT and mutant strains, chemical genetic. AID 1362, 2008. inhibition, % at 10 µM. 190,000 compounds, 2.1% hits. mitochondrial fusion phenotypic screen; in the data active = inhibition above about 58%; tested in S. cerevisiae
# Insulin prom up: insulin promoter activators in MIN6 cells, imaging, high-content screening, mouse beta cells; MIN6 insulin promoter-GFP reporter; active compounds read high; z-score at 5 µM; 190,000 compounds, 0.3% hits; AID 1625, 2009;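 active = z-score above 3 at 5 µM with at least 500 cells counted in the well; inconclusive = wells under 500 cells, flagged as cytotoxic or low count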
# Lmaj promast: Leishmania major promastigote growth inhibition, primary screen; Leishmania major promastigotes, resazurin fluorescence viability; 200,000 compounds, 9% hits; AID 1063, 2008; inhibition, % at 10 µM; in the data active = inhibition above about 50%;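 also: promastigotes grown with compound for 44 hours at 28 °C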
# KCC2 mod: KCC2 cotransporter modulators, thallium flux, primary screen, cell-based, HEK293 KCC2, FluoZin-2 fluorescence, MLSMR; Solute carrier family 12 member 5 (Homo sapiens), Q9H2X9; KCC2 cells, thallium flux FluoZin-2 fluorescence; B-score of Tl+ flux slope (higher = more flux/activation; lower = inhibition) at 10 µM; 190,000 compounds, 2.2% hits; AID 1456, 2008;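 active = thallium flux slope and its plate-corrected score both differing from the plate sample mean at a set confidence after two filtering rounds, in either direction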;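 also: slope of fluorescence scaled to starting intensity during 10 to 20 s after thallium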
# ROMK primary: ROMK potassium channel modulators, primary screen, cell-based, thallium flux, MLSMR library; B-score at 10 µM; 130,000 compounds, 2% hits; Tet-inducible ROMK, thallium flux fluorescence; actives lie on both sides; AID 1918, 2009;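 active = signal ratio slope over the read window, or its plate-corrected B-score, at least 3 SD from the plate mean, either direction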;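 also: B-score of the F/F0 ratio slope over 7 to 12 s after thallium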
# Insulin prom inh: inhibitors of insulin promoter-driven GFP, primary screen, imaging, TRM-6 cells (human fetal islet line), eGFP reporter, cell count; 130,000 compounds, 0.9% hits; reporter expression induced with tamoxifen; inhibition, % at 2 µM; AID 1273, 2008;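 active = inhibition above the mean plus 3 SD, with well images judged a real hit on visual review, cut at about 60% in these data, passing the limit was not always enough; inconclusive = inhibition over the cutoff but images rejected on review; inactive = inhibition not above the cutoff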
# * hit, by the source's call; ? = inconclusive; · = not tested or not shown.
SMILES,WT yeast gro inh,Insulin prom up,Lmaj promast,KCC2 mod,ROMK primary,Insulin prom inh
CCOc1cccc(OCCCNCCCOC)c1,60*,·,88*,0.038,-0.72,-15
CCc1cccc(C)c1NC(=O)CSc1nnc(CCCOc2ccc(Cl)cc2Cl)n1C,42,0.01,1,-1.1,-1,-3
Cc1cccc(OCCC(=O)Nc2ccc(F)c(Cl)c2)c1,11,1.4,65*,-0.51,-0.72,-11
COc1cc(Cl)c(C)cc1NC(C)C(=O)Nc1cc(C(F)(F)F)ccc1N1CCOCC1 (stereo not given),65*,·,6,-0.19,0.61,-36
C=CCN(CC=C)C(=S)NC(=O)c1ccc(-c2ccccc2)cc1,66*,·,7,31*,10*,-30
Cc1ccc(NC(=O)c2cccs2)cc1NC(=O)c1ccco1,0,0.21,2,·,-0.9,0
Cc1n(N)c2ccccc2[n+]1CC(=O)c1ccccc1,-4,-0.69,-4,0.47,-0.23,21
COc1ccc2[nH]c(C)c(CCNC(=S)Nc3ccc(F)cc3)c2c1,-3,0.27,32,2.1,-0.11,24
CCCCOC(=O)C1CN(c2ccccc2)N=C1C(C)=O (stereo not given),-7,-0.6,-4,-0.024,-0.56,·
CCCCCCCCCCCC(=O)c1c(O)cccc1O,95*,0.19,-6,0.37,0.43,·
O=S(=O)(c1ccc2ccccc2c1)N1CCN(C2Cc3ccccc3C2)CC1,-6,·,86*,0.43,·,·
CN(CC(=O)NCc1ccccc1)S(=O)(=O)c1cnc[nH]1,7,0.15,-3,0.0058,-0.004,10
O=C(Nc1ccc2oc(-c3cccc4ccccc34)nc2c1)c1ncn[nH]1,-4,-0.58,-1,-1.3,-0.67,21
COc1ccc2c(c1)Cc1sc(NC(=O)c3cccnc3)nc1-2,20,0.21,55*,-1.3,-0.71,20
CCCCn1c(NCCO)nc2ccccc21,-12,-0.55,-4,-0.69,·,·
O=C(c1cccs1)N1CCC(N2CCN(c3ccccc3)CC2)CC1,-11,0.76,86*,0.07,0.23,·
O=S(=O)(c1ccccc1)c1nc(-c2ccco2)oc1Nc1ccccc1,14,0.55,76*,-0.96,-0.57,-19
Cc1ccc(-c2nnc(Nc3ccc4c(c3)OCO4)c3ccccc23)cc1S(=O)(=O)NCCO,-3,-1.2,77*,-2.2,-0.52,5
CCc1nn(CC(=O)NCCCN(CC)Cc2ccccc2)c(=O)c2cc3sccc3n12,0,0.49,55*,-0.92,·,·
O=Cc1c(OCc2ccccc2)ccc2ccccc12,22,·,82*,0.39,-0.53,25
O=C(c1nc(-c2ccccc2)n(-c2ccccc2)n1)N1CCN(S(=O)(=O)c2ccccc2)CC1,-2,-0.5,58*,-0.52,-0.17,-50
Cc1nc2ccc(S(=O)(=O)NCC(=O)N3CCCC(C)C3)cc2s1 (stereo not given),-10,-0.35,7,·,0.077,73*
COc1ccc(Cn2c(-c3ccc(C)cc3)nc3c(c(=O)c4ccccc4n3C)c2=O)cc1,1,0.09,88*,0.86,0.19,19
Cc1ccc(C(=O)N2CCN(CCNC(=O)C(=O)NC(C)C)CC2)cc1,-11,-0.1,-8,0.41,0.36,·
O=C(NC(=S)Nc1ccc(Cl)cn1)C(c1ccccc1)c1ccccc1,72*,1.4,1,·,·,7
SMILES,WT yeast gro inh,Insulin prom up,Lmaj promast,KCC2 mod,ROMK primary,Insulin prom inh
Cc1cc([N+](=O)[O-])nn1CCCC(=O)NC(C)c1ccccc1 (stereo not given),-5,-0.14,51*,0.71,0.9,7
COC(=O)Cn1ccc(N(C)C)c(C#N)c1=O,60*,-0.13,-2,0.3,0.059,·
O=C(NC(=S)Nc1ccc(S(=O)(=O)Nc2nccs2)cc1)c1cccc(F)c1,-3,0.46,-10,0.3,·,74*
O=C1C(Cl)=C(N2CCN(Cc3ccccc3)CC2)C(=O)N1Cc1ccccc1,32,·,92*,·,·,-9
COc1ccc(/C=N/NC(=O)CN2CCS(=O)(=O)CC2)cc1,46,0.83,-2,·,·,35
CCOC(=O)N1CCN(CC(O)COc2cc(C)ccc2C(C)C)CC1 (stereo not given),1,0.08,4,-0.49,0.038,-442
N#Cc1ccc(S(=O)(=O)NC2CCN(Cc3ccccc3)CC2)cc1,·,-0.23,·,-0.82,0.13,·
COc1ccc(CCN2CC(C#N)=C3c4cc(OC)c(OC)cc4CCN3C2)cc1OC,8,0.57,95*,-0.77,·,·
COc1cccc(C(=O)N(Cc2cc3cc(C)ccc3[nH]c2=O)CC2CCCO2)c1 (stereo not given),4,-0.69,75*,-0.3,-0.16,-16
Oc1ccccc1CNc1ccc(Br)cn1,-2,-2.2,33,20*,·,32
CN(C)CCN(Cc1ccccc1)S(=O)(=O)c1ccc2c(c1)n(C)c(=O)c(=O)n2C,·,0.61,·,0.88,0.53,·
NC(=O)CN(c1ccc(Cl)cc1)S(=O)(=O)c1ccccc1,-7,0.44,-6,0.29,0.14,0
Fc1cccc(NC(=S)NCCc2ccccc2)c1,33,·,8,-0.64,-1.7,-38
CCOC(=O)c1c(NC(=O)CSc2ccccc2C(=O)O)sc(C)c1C,-16,0.83,-9,-3.3,1.5,·
CCC(C)Nc1nc(C)nc2c1oc1ccccc12 (stereo not given),·,-0.85,·,-1.3,·,·
CCN(C(=O)/C=C/c1ccc2c(c1)OCO2)c1ccccc1,-4,0.16,9,-0.95,-0.79,17
Cc1cccc(C2NC(c3cccc(C)c3)C([N+](=O)[O-])C(C)(C)C2[N+](=O)[O-])c1 (stereo not given),18,-0.6,10,0.75,·,-27
Cc1ccc(/C=C/C(=O)c2ccc(O)cc2)cc1,·,-0.63,·,-0.71,·,·
CCOCCCNC(=O)/C(C#N)=C/c1cc(C)c(O)c(C)c1,-1,0.65,3,-0.49,1.5,·
O=S(=O)(Nc1ccc(Cl)cc1)c1ccc(N2CCOCC2)c(NC(=S)NC2CC2)c1,-3,-0.09,-1,-0.37,0.77,-60
Cc1ccc(-c2nnc(Nc3ccc4c(c3)OCO4)c3ccccc23)cc1S(=O)(=O)NC(C)C,-3,-0.66,91*,-1.6,1.5,29
CCSc1nnc(NC(=O)C(C)(C)C)s1,·,-0.34,-6,1.2,·,77*
CN1C(=O)C(CC(=O)NC2CCCCC2)N(C)C1=O (stereo not given),-2,0.32,-5,-0.15,0.048,·
Cc1ccc(CN2CCN(/N=C/c3ccc(C)s3)CC2)cc1,0,0.19,68*,-0.61,·,-22
Cc1ccc2cc(CN(CCN3CCOCC3)Cc3nnnn3Cc3ccco3)c(=O)[nH]c2c1C,-12,·,-3,·,·,·
COc1ccc2[nH]c(=O)c(CN(Cc3cccs3)S(=O)(=O)c3c(C)ccc4nsnc34)cc2c1,18,·,98*,·,0.76,38
NC1=NC(c2cccc(O)c2)n2c(nc3ccccc32)N1 (stereo not given),19,0.39,-5,·,0.62,-29
CCOC(=O)c1c(C)c(C(=O)NCc2ccccc2OC)c(C)n1C,6,-0.31,-6,·,·,·
